Activity calls are given as the source filed them.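 How the source made its calls: active means fitted half-maximal concentration AC50 at or below ten times the highest valid tested dose, with signal falling as DNA is displaced (actives reach about 34 µM in these data); inconclusive means flat fit at moderate signal loss, or poor fit quality; inactive means the rest, including signal rising instead of falling.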

A short description of the assay: DNA intercalators displacing acridine orange, dose response, artefact control for KSHV LANA DNA-binding inhibitor project, biochemical, fluorescence polarization, cherry-picked samples, set 2 (AID 504727).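 On activity change, negative = DNA displacement: 0% = median of neutral control wells and -100% = mitoxantrone positive control wells.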 Particulars: AC50: Acridine orange-DNA displacement; series mostly up to 35 µM; activity change, negative = DNA displacement: at the top concentration. On the technique in general: In fluorescence polarisation assays a small probe gives low polarisation when free and higher when bound to something large.
In the case of `O=C1c2cccc3c(N4CCCCC4)ccc(c23)C(=O)N1c1cccc(O)c1`, the “activity change, negative = DNA displacement” value (“activity change” below) was -4.78% (inactive). Still for that read-out and setting: then `CC(=O)N/C(=N\OCc1ccc(Br)cc1)c1nonc1NC(C)=O`, with 3.71% (inactive); and `COC(=O)c1ccc(Oc2nc(Nc3ccc(F)cc3)nc(N3CCCC3)n2)cc1`, with 3.15% (inactive). Take `CCOc1ccc(-n2c(Cc3cc(=O)[nH]c(=O)[nH]3)nnc2SCc2cccnc2)cc1`: the “activity change” value was 2.46% (inactive). On to `CCOCCCn1c(SCC(=O)NC(C)(C)C)nc2ccccc2c1=O`, for which the “activity change” value was -0.81% (inactive). Usually AC50 stands for the concentration at which the activity in the assay is half-maximal. With `O=c1[nH]c2c(s1)C=Nc1ccccc1N2`, the AC50 was 6.39 µM (active). Consider `COc1ccc(/C=N/NC(=O)c2ccc3nc[nH]c3c2)c(OC)c1`, for which the “activity change” value is -8.43% (inactive). In the case of `Cc1cccc(-c2nsc(SCC(=O)Nc3nccs3)n2)c1`, the “activity change” value was 3.03% (inactive). `CS(=O)(=O)Nc1nc2n(n1)C(c1ccccc1)C=C(c1ccc(Br)cc1)N2` (stereo not drawn): the AC50 is 18 µM (active).

With `Cc1ccc(C)c(OCC(=O)N(Cc2nnc(-c3ccccc3Cl)o2)C2CC2)c1`, the “activity change” value is 1.6% (inactive).

For the molecule `COc1ccc(C(=O)OCC(=O)NC2CC2)cc1S(=O)(=O)Nc1ccc(C)cc1`, the “activity change” value was 4.67% (inactive). Same read-out and setting: then `COc1ccc(NS(=O)(=O)c2cccc3ccccc23)cc1`, with 3.43% (inactive); and `Nc1nnc(CC(=O)N/N=C/c2cc([N+](=O)[O-])cc(Br)c2O)s1`, with 10.9% (inactive); and `CCCOc1ccc(C=Nc2ccc(OC)c(S(=O)(=O)N3CCOCC3)c2)c(O)c1`, with -0.786% (inactive). The same measure, in the same setting: then `O=C(O)CN1C(=O)/C(=C\c2cc(Br)ccc2OCc2ccc([N+](=O)[O-])cc2)SC1=S`, with 5.9% (inactive); and `Cc1c(N)cc(S(=O)(=O)O)cc1NC(=O)c1cccc([N+](=O)[O-])c1`, with 6.89% (inactive); and `CSc1ncccc1C(=O)OCCCC(=O)c1ccc(F)cc1`, with 7.76% (inactive). For `COc1cc(O)c(C(C)=O)c(CC(=O)O)c1`, the “activity change” value is 1.3% (inactive).

As for `COC(=O)c1ccccc1NC(=O)CCS(=O)(=O)c1ccc(Br)cc1`, the “activity change” value was 1.54% (inactive). On the same count and under the same terms, then `N#CCCN(CCC#N)C(=O)C1c2ccccc2Oc2ccccc21`, with -5% (inactive); and `O=C1C=CC2=C3c4cc(O)c(O)cc4CC3(O)COC2=C1O` (stereo not drawn), with -14.1% (inactive).

As to `O=C(O)c1[nH]c2ccccc2c1C(c1cc(Cl)cc([N+](=O)[O-])c1O)c1c(C(=O)O)[nH]c2ccccc12`, the “activity change” value was 5.18% (inactive).

On to `CS(=O)(=O)c1cccc(C(=O)Oc2ccccc2)c1`, for which the “activity change” value is 2.74% (inactive). Regarding `CC(=O)OCCCn1c(C)[n+](C)c2cc(Cl)c(Cl)cc21`, the “activity change” value is 4.62% (inactive). For `COc1cc(OC)cc(-c2c(-c3ccsc3)c3cc(Br)ccc3n2C)c1`, the “activity change” value was 2.88% (inactive). In the case of `CCOC(=O)c1ccccc1Nc1cc(C)nc2nc(C)nn12`, the “activity change” value is -8.07% (inactive).

In the case of `CCC(=O)Oc1ccc2c(c1)O/C(=C\c1ccco1)C2=O`, the “activity change” value is -9.88% (inactive). Same read-out and setting: then `O=S(=O)(NCc1cccnc1)c1ccc(Cl)s1`, with 5.04% (inactive); and `O=C(OCc1ccccc1)N1C=CC2CC1c1c(Cl)cccc12` (stereo not drawn), with 2.87% (inactive). Same read-out and setting: then `C=C1c2cccc(O)c2C(O)=C2C(=O)[C@]3(O)C(O)=C(C(N)=O)C(=O)[C@@H](N(C)C)[C@@H]3[C@@H](O)[C@H]12`, with 5.07% (inactive); and `CC(Sc1ncccn1)C(=O)NNC(=O)c1cccc(Cl)c1` (stereo not drawn), with 1.6% (inactive). Take `C/C(=N\Nc1nc2c(s1)CCCC2)c1ccc(Cl)cc1`: the “activity change” value is 5.41% (inactive). Still for that read-out and setting: then `Oc1[nH]c2ccccc2c1N=Nc1ccccc1F`, with 21.1% (inactive); and `NC(=O)C1=NOC(CNc2ncc(C(F)(F)F)cc2Cl)C1` (stereo not drawn), with 4.43% (inactive).

For `CCN(Cc1ccccc1)S(=O)(=O)c1cc2[nH]c(=O)c(=O)[nH]c2cc1C`, the “activity change” value was 4.76% (inactive). For the molecule `CCCCCn1nc(-c2ccccc2)c2nc3ccccc3nc21`, the AC50 is > 35 µM (inactive).

On to `O=C(O)c1ccccc1NC(=O)c1cc(-c2ccccc2)nc2ccccc12`, for which the “activity change” value was 1.7% (inactive).

On to `CCn1c(=O)c(C(=O)NCCN2CCCCC2)c(O)c2ccccc21`, for which the “activity change” value is -3.28% (inactive).

(Values after PubChem BioAssay AID504727 (Broad Institute, 2011).)
